# Compound activity deposited in PubChem by National Center for Advancing Translational Sciences (NCATS).
# HCV inhibitor – HCV inhibition | Huh7.5.1 HCVcc-Cre infection, luciferase reporter, 44 h | Potency, µM (titrated, usually from 41.8 µM), most hits filed as inhibitors | hit rate 3.4% among 340,000 | AID 651820
#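 Whole-lifecycle infectious HCVcc-Cre system; cells 1,000/well, compound then virus (~0.5 moi) added 4 h after plating, 44 h culture. Luciferase read 15 sec following 15 min substrate incubation, room temp.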
# Pf growth 48h – P. falciparum growth inhibition at 48 hours (one generation); hit rate 5.9% among 310,000; Potency, µM (titrated, usually from 28.7 µM), actives largely listed as inhibitors; P. falciparum luciferase growth in erythrocytes, 48 h
#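 Parasite viability was followed by luminescence of a genomically integrated firefly luciferase. Cultures held 0.1% parasitemia at 2% hematocrit (final), incubated under 5% CO2 at 37 C.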
# NS1 inh – blocks influenza NS1 protein function. Potency, µM (titrated, usually from 46.1 µM). hit rate 0.4% among 270,000. AID 2326; calls by dose curve; note: actives are rising curves; nearly all actives have a fitted effect of over 50% in size
#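 S. cerevisiae expressing influenza A NS1, grown in glucose, washed, then diluted 1:100 into pH 6.0 -URA galactose medium with 23 nl compound. Growth recovery read as OD600; NS1-free strain serves as control.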
# Pf growth 96h – P. falciparum growth inhibition at 96 hours. Potency, µM (top dose mostly 28.7 µM), actives largely listed as inhibitors. P. falciparum luciferase reporter growth, 96 h. AID 504834. hit rate 6.9% among 320,000
#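 Cell-based qHTS: luciferase-tagged P. falciparum in erythrocytes (2% hematocrit, 0.05% parasitemia final) incubated with compounds for 96 hours, 37 C, 5% CO2; luciferase detection reagent then added and luminescence measured.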
# Vaccinia Venus – vaccinia inhibition (Venus reporter) | Potency, µM (titrated, usually from 36.5 µM), usual class: inhibitors | hit rate 0.46% among 330,000 | AID 720580 | Vaccinia virus Venus reporter expression, fluorescence; calls by dose curve; tested in A549 cells; note: nearly all actives have a fitted effect of over 30% in size
# Vaccinia mCherry – vaccinia inhibition (mCherry reporter). hit rate 0.63% among 310,000. Potency, µM (top dose mostly 36.5 µM), hits mostly inhibitors. Vaccinia virus mCherry reporter infection, fluorescence. AID 720579; calls by dose curve; tested in A549 cells; note: nearly all actives have a fitted effect of over 35% in size
# Hits are given with their value; – = inactive; ? = inconclusive; · = not tested or not shown; [ ] = another dose, or the depositor's remark. Shown are actives, neighbours in structure and some others; about 11% of the full set was active somewhere. Unless noted, calls come from the whole dose curve; as a rule, active = well fitted inhibition curve with a large enough effect; inconclusive = small, poorly fitted or top-dose-only effect, or another doubt; inactive = no such curve, though single readings can be large or run the other way.
SMILES,HCV inhibitor,Pf growth 48h,NS1 inh,Pf growth 96h,Vaccinia Venus,Vaccinia mCherry
Cc1nn(Cc2ccccc2)c(Cl)c1C(=O)OCC(=O)Nc1cccc2ccccc12,–,–,–,–,–,–
O=[N+]([O-])c1ccc2c(c1)C(N1CCOCC1)/C(=C/COc1ccc3ccccc3c1Br)O2 (configuration not stated),–,6.57µM,?,?,–,·
COC(=O)C1=C(C)NC(C)=C(C(=O)OCCCN2CCC(c3ccccc3)(c3ccccc3)CC2)C1c1cccc([N+](=O)[O-])c1 (configuration not stated),·,1.5µM,·,15µM,–,–
Cc1ccccc1S(=O)(=O)Cc1ccc(C(=O)N2CCN(c3ccccc3F)CC2)o1,10µM,?,–,?,–,–
O=C(O)c1ccc(S(=O)(=O)N2CCC(c3nc(-c4ccccc4Cl)no3)CC2)cc1,–,–,–,9.3µM,·,·
Cc1ccc(-c2nnc3c4ccccc4c(C)nn23)cc1S(=O)(=O)N1CCN(CCO)CC1,–,0.41µM,–,?,·,·
O=C1CN(C(=O)COC(=O)CCc2ccccc2)c2ccccc2N1,–,·,·,·,–,–
COCCN(C(=O)COC(=O)/C(=C/c1ccccc1)NC(C)=O)c1c(N)n(Cc2ccccc2)c(=O)[nH]c1=O,–,–,–,–,–,–
COc1ccc2ccccc2c1C1NC(=O)c2ccccc2N1 (configuration not stated),–,·,·,·,5.6µM,?
N#CC1=C(N)Nc2ncnn2C1c1ccc(F)cc1 (configuration not stated),–,–,–,–,–,–
COc1cc(-c2nc(-c3ccc(NC(=O)c4ccc(Br)o4)cc3)no2)cc(OC)c1OC,?,·,–,?,·,·
CCNC(=O)C(=O)NCC(c1cccs1)S(=O)(=O)c1ccc(C)cc1 (configuration not stated),–,–,?,4.15µM,·,·
C=CCn1c(=NC(=O)c2ccc(S(=O)(=O)N3CCc4ccccc4C3)cc2)sc2cc(S(N)(=O)=O)ccc21,?,–,–,?,–,?
CCCN1CCN(C(=S)Nc2ccc(S(N)(=O)=O)cc2)CC1,–,–,·,?,–,–
O=C(CN1CCN(C(=O)C2CC2)CC1)Nc1cc(C(F)(F)F)cc(C(F)(F)F)c1,?,–,·,–,–,–
Cc1cc(Cl)n2nc(C)c(-c3ccc(Cl)cc3)c2n1,?,–,·,?,14µM,?
CC(C)NC(=O)N(C)C[C@H]1Oc2c(NC(=O)C3CC3)cccc2C(=O)N([C@H](C)CO)C[C@@H]1C,–,·,·,·,–,–
COc1cc(/C=N/NC(=O)CNc2n[nH]c(=O)[nH]c2=O)ccc1O,–,–,–,–,–,–
CC(C)NC(=S)N/N=C/c1ccc(C(C)(C)C)cc1,–,?,–,?,–,–
CCOC(=O)N1CCN(CCc2ccccc2)CC1,–,–,–,10µM,·,·
CCOc1cc(/C=C(/C#N)c2nc3ccccc3[nH]2)ccc1Oc1ccc([N+](=O)[O-])cn1,?,?,–,2.3µM,–,–
CCCn1c(CC)nc([N+](=O)[O-])c1Sc1ccc(C)cc1,–,?,–,10.4µM,·,·
Clc1cc2nc3ccccn3c2cc1Cl,25µM,–,–,–,–,·
COc1ccc(-c2csc(N(C)C(=O)c3ccco3)n2)cc1,–,–,–,–,–,–
O=C(CCN1CCCCCC1)Nc1ccc(F)cc1,–,–,–,?,–,?
SMILES,HCV inhibitor,Pf growth 48h,NS1 inh,Pf growth 96h,Vaccinia Venus,Vaccinia mCherry
Cc1cccc(CSc2nnc([C@@H]3CCCN3C(=O)OC(C)(C)C)o2)c1,–,?,–,?,–,–
Cc1ccc(C(=O)Nc2cccc(C(=O)N/N=C/c3ccc(O)cc3)c2)cc1,–,–,–,?,–,–
COc1cccc(C2N(c3cccc(Cl)c3)C(=O)C3CCCN32)c1OC (configuration not stated),–,·,–,–,–,–
Nc1cc(=O)[nH]c(SCC(=O)N2CCN(S(=O)(=O)c3ccc4ccccc4c3)CC2)n1,–,–,·,–,–,–
COc1ccc(OC)c(N=Nc2c(O)c3ccccc3[nH]c2=O)c1,?,·,·,·,–,?
O=C(NCc1ccco1)c1ccccc1NS(=O)(=O)c1ccc2c(c1)OCCO2,?,17µM,–,·,–,·
O=C(NCCN1CCOCC1)c1ccc(NC(=O)C2COc3ccccc3O2)cc1 (configuration not stated),–,–,·,–,–,–
O=C(Nc1nc2ccc([N+](=O)[O-])cc2s1)c1c(F)cccc1F,?,–,–,?,?,–
O=[N+]([O-])c1ccc(Nc2nc(N/N=C/c3cccc(F)c3)nc(N3CCCC3)n2)cc1,?,2.94µM,–,?,–,–
CCn1nc(C(=O)Nc2ccc3c(c2)OCCO3)c2ccccc2c1=O,·,·,·,·,–,–
Oc1ccc(/C=N\Nc2nncc(-c3ccccc3)n2)cc1,?,?,–,2.3µM,–,?
Nc1ccc[n+](CC(=O)c2ccc(F)cc2)c1,·,·,·,·,–,–
COc1ccc(CNc2ncc(-c3ccc(F)cc3)n2C)c2ccccc12,–,?,–,10.4µM,–,?
Clc1ccc(-c2noc(CSc3nnc(-c4ccncc4)n3-c3ccccc3)n2)cc1,4µM,–,–,·,·,·
CC1(C)Cc2cccc(OCC(=O)N3CCN(c4cccc(Cl)c4)CC3)c2O1,?,4.7µM,·,?,–,–
CCOc1ccccc1NC(=O)COC(=O)C1CCC1,–,·,·,·,·,·
Cc1nn(C)c(C(=O)NNC(=S)NC2CCCCC2)c1Br,–,–,–,5.22µM,–,–
Cc1cc(C)c(NC(=O)CNC(=O)c2cc([N+](=O)[O-])ccc2N2CCOCC2)c(C)c1,25.1µM,?,·,–,–,–
CCCCc1ccc(NC(=S)Nc2ccc(Nc3ccc(OC)cc3)cc2)cc1,?,–,?,–,?,–
CCOC(=O)Cn1c(=O)oc2ccc(C)cc21,–,–,–,?,–,–
COc1ccc(CSCC(=O)Nc2ccc(S(=O)(=O)N3CCCCCC3)cc2)cc1,–,?,–,?,–,–
CC(=O)Oc1ccc(-c2nc3cc(Cl)ccc3c(=O)o2)cc1,–,–,–,–,–,–
CC(C)c1ccc(C(=O)NNC(=O)c2n[nH]c(=O)c3ccccc23)cc1,–,–,·,–,·,·
COc1ccccc1-c1oc2ccccc2c1C#CC1(N)CCCCC1,?,8.28µM,·,3.29µM,?,–
COc1ccc(OC)c(-c2csc(NC(=O)CSCc3c(C)noc3C)n2)c1,11.2µM,?,·,?,–,–
SMILES,HCV inhibitor,Pf growth 48h,NS1 inh,Pf growth 96h,Vaccinia Venus,Vaccinia mCherry
Cc1cc(C(=O)NC2CCCc3c2cnn3-c2ccc(C)c(C)c2)nc(C)n1 (configuration not stated),–,?,–,–,–,–
COc1ccc2ccccc2c1/C=N\NC(=O)c1ccc(C)s1,10µM,–,–,–,–,–
COc1ccccc1NNC(=O)c1cc(C(C)(C)C)nn1Cc1ccccc1,–,?,–,?,–,–
COc1ccc(CN(C)C(=O)/C=C/c2ccc(S(=O)(=O)N3CCCCCC3)cc2)cc1,11µM,9.3µM,·,13µM,?,?
CCC(CC)NC(=O)COC(=O)CCC(=O)c1ccc(Cl)cc1,–,–,·,–,–,–
Cc1nn(C(C)C(=O)NCCc2cccs2)c(=O)c2nn(-c3ccccc3)c(C)c12 (configuration not stated),–,–,–,13µM,·,·
